An excerpt weighted towards active compounds, which were near 19% of everything screened.
AMA1 RON2 block = qHTS for Inhibitors of AMA1-RON; Towards Development of Antimalarial Drug Lead: Primary Screen | AlphaScreen AMA1-biotinylated RON2 peptide binding | Potency, µM (titrated, usually from 58.2 µM), for inactives: at the top dose activity change, negative = inhibition, actives largely listed as inhibitors | AID 720542, 2013 | Plasmodium falciparum AMA1 (3D7) - RON2 peptide interaction | 0.2% of 360,000 active;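 further: potency means the concentration at half of the fitted maximal effect; 0% = vehicle wells and -100% = peptide control; nearly all actives have a fitted effect of over 45% in size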
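AMA1 (3D7) with his tag at 25 nM final met compounds first, then biotinylated RON2 peptide at 25 nM; detection used donor plus acceptor beads, 10 µg/mL apiece, read by AlphaScreen after 30 min at room temperature.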
Pf growth 48h = Primary qHTS for delayed death inhibitors of the malarial parasite plastid, 48 hour incubation; Potency, µM (doses to about 28.7 µM), inactives show at the highest dose activity change, negative = inhibition, most hits filed as inhibitors; 5.9% of 310,000 active; AID 504832, 2011; P. falciparum luciferase growth in erythrocytes, 48 h; further: potency means the concentration at half of the fitted maximal effect; on the % scale 0 is the no-effect control and ±100 the full control effect
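Erythrocytes infected with P. falciparum carrying an integrated firefly luciferase reporter (2% hematocrit, 0.1% parasitemia final) were exposed to compounds in RPMI 1640 with 0.5% Albumax at 37 C, 5% CO2. Growth inhibition was scored as reduced luminescence.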
Cycloheximide cs = Cycloheximide Counterscreen for Small Molecule Inhibitors of Shiga Toxin | max response, % | cell reporter, cycloheximide protein synthesis inhibition counterscreen | 12% of 300,000 active | AID 2314, 2010; in the data active means max response mostly above about 13%, no sharp cut-off; inactive means mostly below about 14%; further: read at 38.3 µM for the half of the compounds with a filed dose; 0% is about no effect
SARS PLP yeast = qHTS of Yeast-based Assay for SARS-CoV PLP; AID 485353, 2010; Potency, µM (top dose mostly 32.9 µM), without a hit: top-dose activity, positive = growth rescue, most hits filed as activators; S. cerevisiae expressing SARS-CoV PLpro, growth rescue; 0.19% of 330,000 active; calls by dose curve; further: potency means the concentration at half of the fitted maximal effect; 0% is about no effect; nearly all actives have a fitted effect of over 55% in size
Shiga toxin inh = A qHTS for Small Molecule Inhibitors of Shiga Toxin; AID 2315, 2010; inhibition, % at 38.7 µM; Vero cells, Shiga toxin protein synthesis inhibition reporter; 9.2% of 290,000 active; in the data active means inhibition mostly above about 28%, no sharp cut-off; inactive means mostly below about 43%; further: 0% is about no effect
Pf growth 96h = Primary qHTS for delayed death inhibitors of the malarial parasite plastid, 96 hour incubation | P. falciparum luciferase reporter growth, 96 h | 6.9% of 320,000 active | Potency, µM (doses to about 28.7 µM), for the others: top-dose activity change, negative = inhibition, hits mostly inhibitors; further: potency means the concentration at half of the fitted maximal effect; on the % scale 0 is the no-effect control and ±100 the full control effect
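Parasite growth measured via integrated firefly luciferase reporter in P. falciparum. Infected erythrocytes at 2% hematocrit, 0.05% parasitemia final were treated 96 hours at 37 C under 5% CO2, and luminescence was read.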
Numbers without * were called inactive; i = inactive; ? = inconclusive; / = no result shown; + = active, no number; [ ] = remark or other dose. Unless noted, the call rests on the fitted dose curve; in most records, active means well fitted curve in the direction sought with a large enough effect; inconclusive means small, poorly fitted or top-dose-only effect, or another doubt; inactive means no such curve, though single readings can be large; an effect the other way counts as inactive or inconclusive.

SMILES	AMA1 RON2 block	Pf growth 48h	Cycloheximide cs	SARS PLP yeast	Shiga toxin inh	Pf growth 96h
CNS(=O)(=O)c1cnccc1N1CCN(c2cccc(C(F)(F)F)c2)CC1	8.8%	?	-3.7	-2.4%	-13.5	14.7µM*
COc1ccc(C/C(N)=N/OC(=O)c2ccc(Cl)cc2)cc1	15.6%	?	21.3*	-3.6%	55.2*	-14.4%
N#Cc1cc(-c2ccccc2)nn1-c1ccccc1	11.9%	8.1%	19.1	11.6%	16.0	-5.2%
CC(C)CCC[C@@H](C)[C@@H]1CC[C@H]2C3=CC=C4CC(O)CC[C@]4(C)[C@H]3CC[C@@]21C (stereo partly drawn)	/	/	-3.6	/	16.6	/
COc1cccc(Oc2ccc(C(F)(F)F)cc2NC(=O)c2cccc(F)c2)c1	-3.8%	?	-1.9	-26.1%	-1.3	?
Cc1cccc(N2CCN(C(=O)CCCOc3ccccc3)CC2)c1C	8.2%	128.6%	63.6*	-15.6%	134.5*	7.7%
Nc1ccccc1-c1nc2ccccc2[nH]c1=O	-6.5%	60.6%	57.5*	-0.8%	80.4*	60.2%
Cc1cc(/C=N/Nc2ccc([N+](=O)[O-])cn2)c(C)n1-c1ccc(C(=O)O)cc1	10.9%	45.8%	-1.5	0.4%	25.9	?
CCC(c1nc2ccccc2[nH]1)n1c(=O)c(-c2ccccc2)nc2ccccc21 (stereo not drawn)	-7.2%	/	/	/	/	/
O=C(COC(=O)Cn1[nH]c(=O)c2ccccc2c1=O)NNC(=O)c1ccccc1	29.5%	-16.5%	/	-8.6%	/	-6.9%
Cc1cccc(-c2noc(CN(C)C(=O)COc3ccccc3)n2)c1	15.4%	24.8%	8.9	-2.8%	14.5	29.3%
O=[N+]([O-])c1cc(/C=N/O)ccc1Oc1cccc(Cl)c1	-23.7%	2.6%	17.2	-2.8%	0.5	6.6%
Cc1ccc(Nc2nnc(SCC(=O)NCCN3C(=O)CSC3=O)s2)cc1C	4.7%	4.9%	14.8*	/	+	?
O=[N+]([O-])c1cccc(-c2csc(N/N=C/c3cccc(O)c3)n2)c1	4.4%	-20.2%	28.0*	-0.2%	104.5*	40.9%
Cc1ccc(N2CC(O)=C(c3nc4ccccc4c(=O)[nH]3)C2=N)cc1C	-17.2%	14.1%	7.8	-0.2%	-1.6	36.9%
COc1ccc(Cl)cc1NC(=O)C(C)N(C)Cc1ccc(C(F)(F)F)cc1 (stereo not drawn)	-10.2%	7.38µM*	4.9	-3.2%	-9.8	2.08µM*
Cc1ccc(C)n1-c1ccc(C(=O)/C=C/N(C)C)cc1	-10.0%	?	15.6	1.3%	37.6	14.7µM*
CCOC(=O)N1CCN(C(=O)c2ccc(CS(=O)c3ccccc3)o2)CC1 (stereo not drawn)	3.3%	27.9%	-1.8	-9.8%	-7.7	-21.5%
CN(C)CCCN=c1cc(-c2ccccc2)oc2ccc(Cl)cc12	4.8%	?	13.6*	-6.6%	27.0	?
Cc1ccc(NC(=O)Nc2cnccn2)cc1C	0.0%	40.4%	28.2*	-0.8%	96.5*	?
O=C(CSc1ncn(-c2ccccc2)n1)Nc1ccc(Br)cn1	13.1%	13.5%	3.0	-17.3%	-2.6	?
CN(CC(=O)Nc1cccc(S(=O)(=O)N2CCCCC2)c1)Cc1ccc(F)cc1	-3.9%	13.1µM*	/	-0.6%	/	9.28µM*
CC1(C(=O)NS(=O)(=O)c2ccc(Cl)cc2)CCN1C(=O)C1CC1 (stereo not drawn)	-0.2%	/	/	/	/	/
CC(Oc1ccc(Cl)cc1Cl)c1nc(-c2ccc(NC(=O)c3ccccn3)cc2)no1 (stereo not drawn)	-12.5%	145.1%	27.7*	-6.4%	71.4*	-25.0%
N#Cc1ccccc1NC(=O)c1ccc2c(c1)OCCO2	-4.6%	156.0%	31.2*	-1.9%	99.0*	7.7%
SMILES	AMA1 RON2 block	Pf growth 48h	Cycloheximide cs	SARS PLP yeast	Shiga toxin inh	Pf growth 96h
CC(C)(C)c1ccc(NC(=O)COC(=O)c2ccc([N+](=O)[O-])s2)cc1	-22.4%	21.8%	13.7*	-83.0%	63.1	-3.5%
COc1ccc(Br)cc1CN1CCN(CCO)CC1	1.1%	12.3%	-2.8	0.1%	17.9	-19.9%
Cc1ccc(CSc2nc(N)cc(N)n2)cc1	-6.1%	93.2%	25.0*	-2.5%	/	1.3%
COc1ccc(Cl)cc1Nc1nnc(-c2ccncc2)s1	-10.9%	1.8%[0.00184 µM]	-3.2	-0.8%	-2.5	30.0%
CC(C)(C)OC(=O)NCCCCCNC(=O)c1[nH]cnc1C(=O)Nc1cc(Br)ccc1F	108.0%	/	/	/	/	/
Cc1occc1C(=O)NCCCCNC(=O)c1ccoc1C	14.9%	-12.3%	-3.3	-6.0%	-9.1	/
COc1ccc(CN2C(=O)Cc3c2nc(N)c2c(N)nc(N4CCOCC4)c(C#N)c32)cc1	65.8%	?	-3.5	-1.1%	-8.5	?
COc1ccc(-c2noc(-c3ccccc3C(=O)NCc3ccco3)n2)cc1	-9.3%	49.6%	15.0*	-1.5%	16.6	1.1%[5.75 µM]
Cc1ccccc1OCCC(=O)OCC(=O)NNC(=O)c1cccs1	120.5%	-15.5%	/	-1.2%	/	1.4%
CCCCC[n+]1ccn(-c2nc3ccccc3nc2[N-]S(=O)(=O)c2ccc(C)cc2)c1	150.1%	-16.1%	1.8	9.5%	-19.2	?
CCOC(=O)/C(=C/C=C/c1ccccc1)NC(=O)c1ccccc1	1.1%	16.7%	6.9	-0.8%	6.5	10.4µM*
CC(=O)Nc1cccc(C(=O)OC(C(=O)c2ccc(C)c(C)c2)c2ccccc2)c1 (stereo not drawn)	-17.6%	?	-3.4	-28.0%	-11.7	10.4µM*
Cc1ccc(N(Cc2ccc(C(=O)NCCSc3ccccn3)cc2)S(C)(=O)=O)cc1C	-5.6%	?	0.1	-11.9%	-8.1	0.738µM*
CCc1nc2ccc(C(=O)N(CC)CCN(C)C)cn2c1N(C)Cc1nccs1	7.7%	/	/	/	/	/
C=CCOc1ccc(/C=N/NC(=O)C(C)Sc2ccccn2)cc1OC (stereo not drawn)	32.0%	-2.7%	2.0	5.5%	-2.4	25.1%
COc1ccc(Oc2coc3c(CN4CCOCC4)c(O)ccc3c2=O)cc1	17.3%	/	11.1	5.3%	5.8	2.94µM*
CC(=O)c1oc2ccccc2c1NC(=O)CCCN1C(=O)c2ccccc2C1=O	-8.0%	/	-4.4	12.2%	-12.4	-4.9%
Cc1occc1C(=O)N=Nc1c(O)[nH]c2ccc(Br)cc12	/	139.0%	32.9*	-24.9%	74.8*	4.15µM*
CCN(CC)S(=O)(=O)c1cccc(C(=O)Oc2cccc(NC(=O)c3cccs3)c2)c1	-13.3%	21.7%	24.6*	?	-5.1	24.0%
O=C(NC(=S)NNC(=O)c1ccccc1O)c1cccnc1	?	6.9%	13.6	2.9%	51.0*	30.3%
COc1ccc(-c2ccccc2NC(=O)C2CCCN(Cc3ccc(C)o3)C2)cc1 (stereo not drawn)	-14.3%	?	-1.3	2.4%	-10.3	?

Source: PubChem
